Measurements reported in PubChem BioAssay (Tox21).
Inconclusive results are not listed. Calls of active or inactive are those of the source. Unless noted, calls follow the shape of the dose curve; as a rule, active = well fitted curve in the direction sought with a large enough effect in the repeat runs; inconclusive = weak or mixed curves; inactive = no such curve, though single readings can be large; an effect the other way counts as inactive or inconclusive.

Key:
[1] = qHTS assay to identify aromatase inhibitors - cell viability counter screen (AID 743084);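 also: cells stimulated with testosterone during compound exposure; nearly all actives have a fitted effect of over 55% in size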
[2] = molecular target: Aryl hydrocarbon receptor (Homo sapiens) (UniProt P35869); assay: qHTS assay to identify small molecule that activate the aryl hydrocarbon receptor (AhR) signaling pathway (AID 743085);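 also: HG2L7.5c1 human HepG2 liver cells with stably integrated DRE-driven firefly reporter; series mostly up to about 70 µM; nearly all actives have a fitted effect of over 15% in size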
Outline: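 AhR agonist activity is inferred from enhanced light output of a DRE-controlled firefly luciferase reporter in HepG2 cells, measured with ONE-Glo following 24 h treatment at 37C.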

[3] = qHTS assay to identify small molecule that activate the aryl hydrocarbon receptor (AhR) signaling pathway - cell viability counter screen (AID 743086);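 also: HepG2 liver cells carrying the AhR DRE luciferase reporter; series mostly up to about 70 µM; nearly all actives have a fitted effect of over 45% in size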
Outline: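 HepG2-AhR-luc (HG2L7.5c1) cells, 4000/well, treated 24 h at 37 C with compound; viability measured as CellTiter-Fluor fluorescence after 30 min in the same wells as the luciferase read.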

[4] = molecular target: Peroxisome proliferator-activated receptor gamma (Homo sapiens) (UniProt P37231); assay: qHTS assay to identify small molecule agonists of the peroxisome proliferator-activated receptor gamma (PPARg) signaling pathway (AID 743094; active = well fitted activation curve with a large enough effect in the signal ratio in the repeat runs, not every such curve was filed as active; the % refers to the signal ratio)
Outline: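 Beta-lactamase FRET fluorescence was the read-out after a 1 h room-temperature substrate step, following 17 h compound treatment at 37C of HEK293H cells expressing a UAS-driven bla reporter responsive to PPARg.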

[5] = molecular target: Peroxisome proliferator-activated receptor gamma (Homo sapiens) (UniProt P37231); assay: qHTS assay to identify small molecule antagonists of the peroxisome proliferator-activated receptor gamma (PPARg) signaling pathway (AID 743191; calls by dose curve; also: nearly all actives have a fitted effect of over 30% in size; also: potency is read from the fitted curve at half-maximal effect)
Outline: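 GeneBLAzer PPARg UAS-bla HEK293H cells, 5 h post-plating, exposed to compounds 17 h at 37C. LiveBLAzer B/G FRET substrate added for 1 h at room temperature; beta-lactamase reporter read by fluorescence intensity.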

[6] = qHTS assay for small molecule agonists of the antioxidant response element (ARE) signaling pathway - cell viability counter screen (AID 743203; calls by dose curve; also: nearly all actives have a fitted effect of over 55% in size)
Outline: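 HepG2 cells carrying ARE-driven beta-lactamase; 2,000 cells/well; 5 hrs plating; compound pinned from DMSO; 16 hrs 37C/5% CO2; CellTiter-Glo added; 30 min RT; luminescence.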

[7] = qHTS assay for small molecule activators of the heat shock response signaling pathway - cell viability counter screen (AID 743209); also: nearly all actives have a fitted effect of over 50% in size
Outline: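 Luminescence from CellTiter-Glo, added after the beta-lactamase FRET read, gave the viability signal. Cells were HSE-bla HeLa treated with DMSO-dissolved compounds for 5 h at 37 C following overnight plating.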

[8] = qHTS assay for small molecule activators of the heat shock response signaling pathway (AID 743210; active = well fitted activation curve with a large enough effect in the signal ratio in the repeat runs, with a control signal flat, not every such curve was filed as active; the % refers to the signal ratio; also: series mostly up to about 63 µM)
Outline: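 HSE-bla HeLa cells (beta-lactamase reporter under heat shock response elements), plated overnight, then exposed to compounds 5 h at 37 C; LiveBLAzer B/G FRET substrate added, 2.5 h at room temperature, fluorescence intensity read.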

[9] = qHTS assay to identify small molecule agonists of the peroxisome proliferator-activated receptor delta (PPARd) signaling pathway - cell viability counter screen (AID 743211); also: nearly all actives have a fitted effect of over 55% in size
Outline: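 qHTS cell viability: PPARd-bla HEK293H; 17 h cpd, 37C; CellTiter-Glo, luminescence at 30 min RT.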

[10] = molecular target: Peroxisome proliferator-activated receptor delta (Homo sapiens) (UniProt Q03181); assay: qHTS assay to identify small molecule agonists of the peroxisome proliferator-activated receptor delta (PPARd) signaling pathway (AID 743212; calls by dose curve)
Outline: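 GeneBLAzer UAS-bla HEK293H cells carrying a PPARδ construct were exposed to compounds at 37 °C. Beta-lactamase activity was read by FRET fluorescence after 2 h at room temperature with LiveBLAzer B/G substrate.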

[11] = qHTS assay to identify small molecule agonists of the farnesoid-X-receptor (FXR) signaling pathway - cell viability counter screen (AID 743218); also: nearly all actives have a fitted effect of over 45% in size
Outline: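 HEK 293T FXR-bla cells; 5 h pre-incubation, 16 h compound exposure at 37 C; LiveBLAzer substrate 2 h RT, then CellTiter-Glo 30 min RT, luminescence.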

[12] = molecular target: Bile acid receptor (Homo sapiens) (UniProt Q96RI1); assay: qHTS assay to identify small molecule agonists of the farnesoid-X-receptor (FXR) signaling pathway (AID 743220; active = well fitted activation curve with a large enough effect in the signal ratio in the repeat runs, not every such curve was filed as active; the % refers to the signal ratio)
Outline: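 Beta-lactamase reporter under UAS control in GeneBLAzer FXR HEK 293T cells (5000/well) measured with LiveBLAzer FRET substrate after 2 h at room temperature. Compound exposure lasted 16 h at 37C.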

[13] = qHTS assay to identify small molecule antagonists of the farnesoid-X-receptor (FXR) signaling pathway - cell viability counter screen (AID 743221; active = well fitted cell-killing curve with a large enough effect in the repeat runs, not every such curve was filed as active; also: nearly all actives have a fitted effect of over 50% in size)
Outline: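 After a 5 h settling period, FXR-bla HEK 293T cells receive compound and chenodeoxycholic acid (50 uM final) and incubate 16 h at 37 C; CellTiter-Glo luminescence, read after 30 min at room temperature, reports cell viability.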

[14] = molecular target: Vitamin D3 receptor (Homo sapiens) (UniProt P11473); assay: qHTS assay to identify small molecule agonists of the vitamin D receptor (VDR) signaling pathway (AID 743222; calls by dose curve)
Outline: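 VDR-bla cells, 2,000/well; 4 h preincubation 37C; cpd (DMSO) 16 h; LiveBLAzer B/G substrate 2 h RT; fluorescence intensity read.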

[15] = molecular target: Vitamin D3 receptor (Homo sapiens) (UniProt P11473); assay: qHTS assay to identify small molecule antagonists of the vitamin D receptor (VDR) signaling pathway (AID 743223; active = well fitted inhibition curve with a large enough effect in the signal ratio in the repeat runs, not every such curve was filed as active; the % refers to the signal ratio)
Outline: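 Reporter line VDR-bla; stimulus 1alpha,25-(OH)2 vitamin D3, 3 nM final; compound co-addition, 16 h 37C/5% CO2; LiveBLAzer B/G substrate 2 h RT; fluorescence intensity.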

[16] = qHTS assay to identify small molecule antagonists of the peroxisome proliferator-activated receptor gamma (PPARg) signaling pathway - cell viability counter screen (AID 743194); conditions: Potency: co-treated with 50 nM rosiglitazone; also: nearly all actives have a fitted effect of over 55% in size
Outline: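 Cytotoxicity counter screen in PPARg-bla HEK293H cells, same wells as reporter assay. Compounds plus 50 nM rosiglitazone (final) for 17 h at 37 C, then viability read by CellTiter-Glo luminescence.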

[17] = qHTS assay for small molecule agonists of the antioxidant response element (ARE) signaling pathway (AID 743202; active = well fitted activation curve with a large enough effect in the signal ratio in the repeat runs, not every such curve was filed as active; the % refers to the signal ratio)
Outline: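 ARE-bla HepG2 cells (beta-lactamase reporter under the antioxidant response element), plated 5 hours, then exposed to compounds 16 hours at 37 C. LiveBLAzer B/G FRET substrate added for 2 hours at room temperature; fluorescence intensity read.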

[18] = qHTS assay to identify small molecule antagonists of the peroxisome proliferator-activated receptor delta (PPARd) signaling pathway - cell viability counter screen (AID 743213); also: nearly all actives have a fitted effect of over 50% in size
Outline: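 HEK293H PPARd UAS-bla cells, 5 h pre-incubation, compound + L165041 300 nM final, 17 h 37 C; B/G FRET substrate 2 h RT; then CellTiter-Glo 30 min RT, luminescence.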

[19] = molecular target: Peroxisome proliferator-activated receptor delta (Homo sapiens) (UniProt Q03181); assay: qHTS assay to identify small molecule antagonists of the peroxisome proliferator-activated receptor delta (PPARd) signaling pathway (AID 743215; active = well fitted inhibition curve with a large enough effect in the signal ratio in the repeat runs, not every such curve was filed as active; the % refers to the signal ratio;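 also: cells stimulated with agonist L165041 at 300 nM final during compound exposure; series mostly up to about 62 µM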)
Outline: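 Read-out is beta-lactamase FRET fluorescence, measured 2 h after substrate addition at room temperature. Beforehand, UAS-bla HEK293H cells carrying the PPARd reporter were exposed to compounds with L165041 at 300 nM final for 17 h at 37 C.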

[20] = molecular target: Bile acid receptor (Homo sapiens) (UniProt Q96RI1); assay: qHTS assay to identify small molecule antagonists of the farnesoid-X-receptor (FXR) signaling pathway (AID 743217; active = well fitted inhibition curve with a large enough effect in the signal ratio in the repeat runs, not every such curve was filed as active; the % refers to the signal ratio)
Outline: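 HEK 293T FXR-UAS-bla, 5000 cells/well; compound + CDCA 50 uM final; 16 h, 37 °C; B/G FRET substrate 2 h RT; fluorescence.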
% is scaled to controls: 0 for no effect and ±100 for the full control effect.

Sequence of Bile acid receptor (Homo sapiens) (Q96RI1 whole entry, looked up): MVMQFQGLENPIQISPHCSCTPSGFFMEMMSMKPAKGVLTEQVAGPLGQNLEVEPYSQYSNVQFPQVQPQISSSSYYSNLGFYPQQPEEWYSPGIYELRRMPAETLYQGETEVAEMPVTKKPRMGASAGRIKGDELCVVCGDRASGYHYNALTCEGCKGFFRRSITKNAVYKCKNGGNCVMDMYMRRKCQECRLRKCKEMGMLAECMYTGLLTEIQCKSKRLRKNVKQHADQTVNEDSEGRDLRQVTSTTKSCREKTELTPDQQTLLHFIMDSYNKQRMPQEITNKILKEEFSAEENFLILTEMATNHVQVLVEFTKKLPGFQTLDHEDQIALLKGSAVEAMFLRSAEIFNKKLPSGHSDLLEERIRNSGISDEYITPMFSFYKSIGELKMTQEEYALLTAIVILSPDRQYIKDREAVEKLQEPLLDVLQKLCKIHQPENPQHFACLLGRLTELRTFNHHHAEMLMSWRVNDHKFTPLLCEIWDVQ
Sequence of Peroxisome proliferator-activated receptor gamma (Homo sapiens) (P37231 whole entry, looked up): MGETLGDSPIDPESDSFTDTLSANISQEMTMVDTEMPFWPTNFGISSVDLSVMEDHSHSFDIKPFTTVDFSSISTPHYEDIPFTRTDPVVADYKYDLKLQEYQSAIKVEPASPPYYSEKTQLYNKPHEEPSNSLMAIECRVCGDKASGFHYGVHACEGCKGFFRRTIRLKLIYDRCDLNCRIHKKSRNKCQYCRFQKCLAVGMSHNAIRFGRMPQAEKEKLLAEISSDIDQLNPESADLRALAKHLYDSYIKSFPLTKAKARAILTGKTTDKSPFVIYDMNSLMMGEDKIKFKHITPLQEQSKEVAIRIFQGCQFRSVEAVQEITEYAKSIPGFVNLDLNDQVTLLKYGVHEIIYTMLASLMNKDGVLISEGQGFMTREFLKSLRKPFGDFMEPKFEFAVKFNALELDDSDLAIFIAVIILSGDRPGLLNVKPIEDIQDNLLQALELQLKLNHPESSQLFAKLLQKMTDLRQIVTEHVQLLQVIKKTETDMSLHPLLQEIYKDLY
Sequence of Peroxisome proliferator-activated receptor delta (Homo sapiens) (Q03181 whole entry, looked up): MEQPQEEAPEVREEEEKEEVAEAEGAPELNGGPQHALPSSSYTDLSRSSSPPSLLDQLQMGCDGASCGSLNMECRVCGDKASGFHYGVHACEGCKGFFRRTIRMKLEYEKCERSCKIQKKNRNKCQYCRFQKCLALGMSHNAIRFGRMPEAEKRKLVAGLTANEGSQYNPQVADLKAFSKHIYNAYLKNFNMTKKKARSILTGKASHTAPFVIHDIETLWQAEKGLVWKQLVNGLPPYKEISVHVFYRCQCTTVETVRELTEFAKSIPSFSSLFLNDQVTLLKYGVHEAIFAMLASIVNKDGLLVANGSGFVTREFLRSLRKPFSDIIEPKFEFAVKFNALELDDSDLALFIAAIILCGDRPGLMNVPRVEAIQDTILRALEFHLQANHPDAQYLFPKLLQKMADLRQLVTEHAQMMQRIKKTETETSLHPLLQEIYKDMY
Sequence of Vitamin D3 receptor (Homo sapiens) (P11473 whole entry, looked up): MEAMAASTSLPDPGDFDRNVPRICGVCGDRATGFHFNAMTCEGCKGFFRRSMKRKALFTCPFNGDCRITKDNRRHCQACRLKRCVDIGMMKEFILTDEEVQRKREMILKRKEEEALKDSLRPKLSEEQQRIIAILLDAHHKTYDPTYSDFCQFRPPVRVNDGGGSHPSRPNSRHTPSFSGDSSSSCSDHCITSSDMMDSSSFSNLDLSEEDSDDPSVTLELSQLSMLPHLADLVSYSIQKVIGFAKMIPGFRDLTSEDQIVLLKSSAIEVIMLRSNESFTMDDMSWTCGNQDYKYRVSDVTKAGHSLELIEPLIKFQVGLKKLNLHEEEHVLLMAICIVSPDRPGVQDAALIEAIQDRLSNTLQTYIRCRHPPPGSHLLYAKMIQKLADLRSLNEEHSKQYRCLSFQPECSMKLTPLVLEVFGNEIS
Sequence of Aryl hydrocarbon receptor (Homo sapiens) (P35869 whole entry, looked up): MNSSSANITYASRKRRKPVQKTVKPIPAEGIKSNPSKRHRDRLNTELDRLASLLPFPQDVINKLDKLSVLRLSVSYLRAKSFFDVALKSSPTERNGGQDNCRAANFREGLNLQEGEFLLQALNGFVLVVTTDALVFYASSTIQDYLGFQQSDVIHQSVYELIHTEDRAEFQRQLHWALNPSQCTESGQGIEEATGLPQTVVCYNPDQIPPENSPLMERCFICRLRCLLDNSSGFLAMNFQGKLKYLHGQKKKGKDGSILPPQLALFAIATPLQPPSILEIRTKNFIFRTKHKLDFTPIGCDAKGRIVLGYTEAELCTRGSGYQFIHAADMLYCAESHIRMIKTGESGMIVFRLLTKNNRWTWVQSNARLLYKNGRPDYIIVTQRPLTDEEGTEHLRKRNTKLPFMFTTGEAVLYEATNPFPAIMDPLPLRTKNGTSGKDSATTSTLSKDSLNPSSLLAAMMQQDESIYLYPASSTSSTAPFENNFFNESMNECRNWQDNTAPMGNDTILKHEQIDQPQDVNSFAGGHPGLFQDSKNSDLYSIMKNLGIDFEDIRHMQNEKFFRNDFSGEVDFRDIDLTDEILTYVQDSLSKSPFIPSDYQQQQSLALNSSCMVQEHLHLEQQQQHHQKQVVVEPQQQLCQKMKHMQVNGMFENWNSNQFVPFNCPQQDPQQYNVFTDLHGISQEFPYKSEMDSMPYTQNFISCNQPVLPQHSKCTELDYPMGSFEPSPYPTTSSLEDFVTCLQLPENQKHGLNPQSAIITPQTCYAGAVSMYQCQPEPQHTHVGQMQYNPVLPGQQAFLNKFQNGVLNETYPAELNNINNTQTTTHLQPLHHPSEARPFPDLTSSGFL

CCOP(=O)(OCC)Oc1ccc([N+](=O)[O-])cc1
active: Potency [5] 22.1 µM
inactive: Potency [1] | Potency [2] | Potency [3] | Potency [4] | Potency [6] | Potency [7] | outcome [8] | Potency [9] | outcome [10] | Potency [11] | outcome [12] | Potency [13] | outcome [14] | outcome [15]

N#Cc1ccc(Cl)cc1
inactive: Potency [1] | Potency [2] | Potency [3] | Potency [4] | Potency [5] | Potency [16] | Potency [17] | Potency [6] | Potency [7] | outcome [8] | Potency [9] | outcome [10] | Potency [18] | Potency [11] | Potency [13] | outcome [14] | outcome [15]

NCC(CC(=O)O)c1ccc(Cl)cc1 (stereo not given)
inactive: Potency [1] | Potency [2] | Potency [3] | Potency [4] | activity change, negative = cytotoxicity [16] -16.4% [at 0.55 µM] | activation [17] -5.3% [at 0.756 µM] | viability change, negative = cytotoxic [6] 4.15% [at 0.756 µM] | activity change, negative = cytotoxicity [7] 1.94% [at 0.55 µM] | activation [8] -1.61% [at 0.55 µM] | activity change, negative = cytotoxicity [9] -0.324% [at 0.55 µM] | activation [10] 1.99% [at 0.55 µM] | viability change, negative = cytotoxic [18] -11.6% [at 0.575 µM]

C=CCCl
inactive: Potency [1] | Potency [2] | Potency [3] | Potency [4] | Potency [5] | Potency [16] | Potency [17] | Potency [6] | Potency [7] | outcome [8] | outcome [10] | Potency [18] | Potency [19] | Potency [13] | outcome [14]

COC(N)=O
inactive: Potency [1] | Potency [2] | Potency [3] | Potency [4] | Potency [5] | Potency [16] | Potency [6] | Potency [7] | outcome [8] | Potency [9] | outcome [10] | Potency [18] | Potency [19] | Potency [20] | outcome [12] | Potency [13] | outcome [14]

NC(=O)C(Cl)(Cl)Cl
inactive: Potency [1] | Potency [2] | Potency [3] | Potency [4] | Potency [5] | Potency [16] | Potency [6] | Potency [7] | outcome [8] | outcome [10] | Potency [18] | Potency [19] | Potency [20] | outcome [12] | Potency [13] | outcome [14] | outcome [15]

ClCCCCBr
inactive: Potency [1] | Potency [2] | Potency [3] | Potency [4] | Potency [5] | Potency [16] | Potency [17] | Potency [6] | Potency [7] | outcome [8] | Potency [9] | outcome [10] | Potency [18] | Potency [19] | Potency [20] | Potency [11] | outcome [12] | Potency [13] | outcome [14]

Cc1c(F)c(F)c(COC(=O)C2C(/C=C(\Cl)C(F)(F)F)C2(C)C)c(F)c1F (stereo not given)
inactive: Potency [1] | Potency [2] | Potency [3] | Potency [4] | Potency [5] | Potency [16] | Potency [6] | Potency [7] | outcome [8] | Potency [9] | Potency [11] | outcome [12] | Potency [13] | outcome [14] | outcome [15]

CC(O)(CS(=O)(=O)c1ccc(F)cc1)C(=O)Nc1ccc(C#N)c(C(F)(F)F)c1 (stereo not given)
inactive: Potency [1] | Potency [2] | Potency [3] | Potency [4] | Potency [5] | Potency [16] | Potency [7] | outcome [8] | outcome [10] | Potency [19] | Potency [13] | outcome [14] | outcome [15]
